# Laboratory results reported in PubChem BioAssay (NCI).
# Compounds without any hit were thinned out: in the full panel of roughly 83,000, 20% have a hit.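 How to read the values: 0–100, growth inhibition (40 = 60% inhibited); 0, no net growth; -100 to 0, cell death (-40 = 40% of starting cells died; -100 = all dead).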 Unmarked numbers belong to inactive results. Activity calls are given as the source filed them. The calls were made as follows: active = growth percent below 10; inactive = the rest.
# How the values were obtained:
# Assay in all cases: NCI-60 one-dose screen, 48 h (100 = growth as untreated, 0 = no growth, -100 = all killed)
# Details in all cases: 10 µM unless noted
# DU-145 prostate = system: DU-145 prostate
# K-562 leukemia = system: K-562 leukemia
# MALME-3M melanoma = system: MALME-3M melanoma
# MDA-MB-231 breast = system: MDA-MB-231 breast
# RXF 393 renal = system: RXF 393 renal
# SF-268 CNS = system: SF-268 CNS
# SF-295 CNS = system: SF-295 CNS
# SF-539 CNS = system: SF-539 CNS
# UACC-257 melanoma = system: UACC-257 melanoma
# M14 melanoma = system: M14 melanoma
SMILES,growth (DU-145 prostate),growth (K-562 leukemia),growth (MALME-3M melanoma),growth (MDA-MB-231 breast),growth (RXF 393 renal),growth (SF-268 CNS),growth (SF-295 CNS),growth (SF-539 CNS),growth (UACC-257 melanoma),growth (M14 melanoma)
CC1=NN(c2ccc(Cl)cc2)CC1(C)N=O (stereo not given),83.9%,40.1%,68.5%,78.3%,32.7%,94.9%,101%,91%,90%,64.9%
COc1ccccc1-n1c(-c2cc(O)ccc2C)cn2c3c(=O)[nH]c(=O)n(C)c3nc12,79.3%,25.3%,89.9%,41.2%,19.2%,60.3%,89.8%,72.6%,83.8%,92.2%
Cc1nc2sc(C(=O)Nc3ccc(Cl)cc3)c(N)c2cc1C(O)c1ccccc1 (stereo not given),34.7%,9.79% (active),44.1%,52.2%,47.3%,54.2%,44.5%,37.7%,46.1%,19.7%
C=NNc1ccccc1,100%,75.8%,126%,66.8%,105%,92.3%,100%,101%,98.3%,95.3%
CCCCCCCCCCCCCCCCCCOc1ccccc1CC(=O)OCC[N+]1(C)CCOCC1,70.8%,58%,67.2%,49.8%,1.62% (active),36.2%,87.3%,71.6%,103%,69.9%
C=C1C(=O)O[C@H]2[C@H]1CC/C(COC(=O)c1cc3cc(F)ccc3[nH]1)=C\CC[C@@]1(C)O[C@@H]21,-93.1% (active),0.0225% (active),-76.4% (active),-70.1% (active),-84.4% (active),-71.2% (active),33%,-87% (active),-79.5% (active),-75.9% (active)
CCOC(=O)NN1CC(O)=C(c2nc(-c3ccc(Br)cc3)cs2)C1=N,105%,78.4%,112%,104%,82.9%,108%,90.9%,96.7%,96.4%,156%
CCOC(=O)C1=C(C)N=C2SC=C(c3ccccc3)N2[C@H]1c1cn[nH]c1-c1ccc(Cl)cc1,64.6%,40.5%,-27.9% (active),41.9%,61.2%,44.8%,41%,44.4%,52.6%,47.7%
COc1ccccc1NC(=O)c1ccc(/C=C/C(=O)c2nccn2C)cc1,-88.2% (active),2.11% (active),-19.9% (active),-27% (active),-71.1% (active),-61.3% (active),-87.8% (active),-90.6% (active),-2.34% (active),-61.2% (active)
O=C1OCC2=C1C(c1cccc(C(F)(F)F)c1)c1cc3c(cc1N2CCO)OCO3 (stereo not given),10.7%,9.02% (active),63.9%,44%,1.92% (active),47.6%,-2.78% (active),-3.02% (active),74.2%,2.33% (active)
O=C1CCCc2nc3sc4c(=O)n(-c5ccccc5Cl)nnc4c3cc21,111%,102%,102%,93.6%,91.2%,103%,95.1%,103%,85.3%,106%
CCOC(=O)c1c2c(n3ccccc13)C(=O)c1ncccc1C2=O,8.05% (active),11.2%,18.1%,13.4%,25%,20%,22.3%,-2.14% (active),-3.95% (active),-37.6% (active)
CN1CCN(c2ccc3c(c2)nc(NNC(=O)c2cnccn2)c2cccn23)CC1,27.3%,14.5%,36.9%,34.1%,48.6%,25.9%,10.4%,15.2%,46.6%,18.2%
COc1ccc2cc(-c3cnc4nonc4n3)ccc2c1,62.9%,13.6%,48.3%,76.4%,23.4%,36.6%,31.4%,-16% (active),42%,10.7%
O=C1/C(=C/c2ccccc2)CN(C(=O)c2cccnc2)C/C1=C\c1ccccc1,14.5%,2.62% (active),23.9%,3.84% (active),-64.1% (active),17.4%,-8.61% (active),-4.29% (active),23.9%,-41.5% (active)
O=C1CC2C=CCN2C=C1NC(=O)C1CCCCC1 (stereo not given),98.9%,99.9%,78%,108%,104%,95.5%,98.5%,98.4%,97.8%,114%
C=CCn1c(SCC(=O)Nc2ccc(C(=O)/C=C/c3ccc(OC)cc3)cc2)nnc1-c1ccccc1,93.8%,91.5%,88.2%,76.2%,115%,80.9%,90.4%,98.2%,104%,81.5%
O=C1Nc2ccc(F)cc2/C1=C\c1nc(-c2ccccc2F)n2ccccc12,-7.63% (active),102%,83.3%,98.5%,84.5%,85.1%,104%,64.7%,96.2%,97%
Cc1cc(C)c(-c2c(O)c(Br)c(-c3c(C)cc(C)c(Br)c3C)c(O)c2Br)c(C)c1Br,33.4%,15.2%,-6.91% (active),-42.5% (active),-48.7% (active),31%,-10.2% (active),22.3%,-19% (active),29.6%
CC1CN=C(c2cccc(-c3ccc(-c4ccccc4)o3)c2)N1 (stereo not given),37.4%,-38.2% (active),-85.2% (active),-51.5% (active),-67.8% (active),3.07% (active),-49.1% (active),-72.2% (active),-58.5% (active),-67.2% (active)
O=C1/C(=C/c2ccc(Br)cc2)COc2ccc(O)c(O)c21,6.06% (active),5.3% (active),-17.2% (active),-4.69% (active),-49.2% (active),-36.7% (active),57.6%,-94.2% (active),9.86% (active),9.59% (active)
COc1cc(C2Cc3ncccc3-c3[nH]c(=O)c4cccnc4c32)cc(OC)c1OC (stereo not given),23%,16.3%,77.6%,31%,8.5% (active),44.1%,1.73% (active),-18.8% (active),56.9%,10.3%
CCN=C1C=CC(=C(c2ccc(N(C)C)cc2)c2ccc(N(C)C)cc2)c2ccccc21,1.96% (active),10.9%,-48.4% (active),-12% (active),-29.2% (active),-8.78% (active),-37.5% (active),-57.4% (active),-10.1% (active),-42.2% (active)
CCN1CCN(CC(=O)Nc2nc3ccc(NCc4ccc(Br)cc4)cc3s2)CC1,83.9%,-49.7% (active),-68.2% (active),45.6%,63.9%,72.1%,86.4%,39.2%,17.7%,-56.2% (active)
COc1ccc2c(c1)c(-c1cc(-c3cn(C)c4ccc(OC)cc34)on1)cn2C,114%,98.5%,106%,100%,119%,102%,101%,101%,107%,90.1%
